Experimental findings from article PMC5540273 (PLoS ONE, 2017) are described below.

Test systems include TNNI3K; TRKB; TRPM6; TSSK1B; TSSK3; TTK; TXK.
Holding throughout (details): concentration: 1 μM, replicates: in singlicate; n = 1
A further test has as its system T1, TRKA.
T1 construct: gene NTRK1

For the next test, the system named is T2, TRKC.
T2 construct: gene NTRK3

The test system of test [1] is TYK2(JH1domain-catalytic).
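Further: KINOMEscan kinase panel screen.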

In the case of `Fc1ccc(-c2ncn(C3CCNCC3)c2-c2ccnc(Oc3ccc(-c4ccccc4)cc3)n2)cc1` [SB-245391], the “%Inh” value with TNNI3K is listed as 42%; in the test on TRKA, 13%; in the test with TRKB, 0%; in the test on TRKC, 19%; in the test on TRPM6, 19%; in the test with TSSK1B it was 0%. The “%Inh” value in the test with TSSK3 worked out at 15%; in the test with TTK it was 22%; with TXK it was 8%; in test [1] it was 32%.
Turning to `COc1ccc(CNC(=O)NC2CCN(c3ccnc(Nc4ccc(F)cc4)n3)CC2)cc1` [GSK1379788], the “%Inh” value with TNNI3K came out at 0%; in the test with TRKA, 0%; with TRKB, 0%; in the test on TRKC, 6%; in the test with TRPM6, 0%; with TSSK1B, 1%. Besides, the “%Inh” value in the test with TSSK3 came to 18%; with TTK it was 0%; in the test on TXK, 3%; in [1] it was 21%.
Consider `CN(C)S(=O)(=O)c1cc(-c2ccc3nccc(-c4cccc(S(N)(=O)=O)c4)c3c2)cnc1N` [GSK1669921], for which the “%Inh” value was 8% in the test on TNNI3K; 87% with TRKA; 0% with TRKB; 48% with TRKC; 4% with TRPM6; 3% in the test with TSSK1B. In addition, the “%Inh” value in the test with TSSK3 was 18%; in the test on TTK, 47%; in the test with TXK, 26%; in [1] it was 13%.
Regarding `c1ccc(-c2cnc3nccnn23)cc1` [AH20685], the “%Inh” value in the test on TNNI3K came out at 0%; in the test with TRKA, 0%; with TRKB, 17%; with TRKC, 0%; in the test on TRPM6, 29%; in the test with TSSK1B, 0%. Further, the “%Inh” value turned out to be 9% with TSSK3, 0% in the test with TTK, 0% with TXK and 0% in test [1].
Consider `CC(C)c1nc(-c2cccc(NS(=O)(=O)c3c(F)cccc3F)c2F)c(-c2ccnc(Nc3ccc(N4CCOCC4)nc3)n2)s1` [GSK2008607], for which the “%Inh” value in the test with TNNI3K is 92.7%; with TRKA it was 87%; with TRKB it was 0%; in the test on TRKC, 51%; in the test on TRPM6, 57%; with TSSK1B, 0%. The “%Inh” value with TSSK3 amounted to 34%; in the test on TTK, 82%; in the test on TXK it was 95.2%; in [1], 94.9%.
For `O=C(Nc1n[nH]c2nc(-c3ccc(O)cc3)ccc12)C1CC1` [SB-710363], the “%Inh” value in the test with TNNI3K was determined as 0%; in the test with TRKA it was 26%; with TRKB, 0%; in the test on TRKC, 41%; in the test on TRPM6, 0%; in the test with TSSK1B, 0%. For the same compound, the “%Inh” value in the test on TSSK3 is recorded as 37%; in the test on TTK it was 0%; with TXK, 0%; in test [1] it was 9%.
As to `CCc1ccc(-c2ccc3c(c2)-c2c(cnn2C)S(=O)(=O)N3C)cc1`, the “%Inh” value in the test on TNNI3K is 0%; in the test on TRKA, 0%; in the test with TRKB, 0%; in the test on TRKC, 0%; with TRPM6, 1%; in the test with TSSK1B, 5%. Besides, the “%Inh” value (in the test with TSSK3; in the test on TTK; with TXK; in test [1]) was 0% each time.
As for `COc1ccc(Nc2nccc(N3CCC(NC(=O)Nc4cccc(OC)c4)C3)n2)cc1` (stereo not shown) [GSK1379742], the “%Inh” value in the test on TNNI3K is given as 0%; in the test on TRKA, 54%; in the test with TRKB, 40%; in the test with TRKC, 76%; with TRPM6, 0%; with TSSK1B it was 0%. The “%Inh” value amounted to 18% in the test with TSSK3, 0% in the test on TTK, 0% in the test on TXK and 24% in test [1].
With `CN1CCN(Cc2cccc(-c3ccc4c(Nc5ccc(Oc6ccccc6)cc5)ccnc4c3)c2)CC1` [GW578342], the “%Inh” value in the test on TNNI3K came to 6%; in the test with TRKA it was 43%; in the test on TRKB, 0%; with TRKC, 19%; in the test on TRPM6, 39%; in the test on TSSK1B it was 0%. The “%Inh” value is listed as 6% in the test on TSSK3, 0% in the test on TTK, 5% with TXK and 8% in [1].
On to `Cc1cccc(Nc2nc(N[C@H]3CCNC3)ncc2C(N)=O)c1.Cl` [GSK2197149], for which the “%Inh” value with TNNI3K came to 0%; with TRKA, 93.3%; in the test with TRKB, 0%; in the test with TRKC, 18%; with TRPM6, 34%; in the test with TSSK1B, 13%. Further, the “%Inh” value is given as 29% in the test on TSSK3, 29% in the test on TTK, 15% in the test with TXK and 46% in test [1].
Consider `COC(=O)Nc1nc2ccc(Oc3ccc(NC(=O)Nc4cc(C(F)(F)F)ccc4F)cc3)cc2n1C.Cl` [GW692089], for which the “%Inh” value is on record as 72% in the test on TNNI3K; 100% in the test with TRKA; 84% in the test with TRKB; 96.5% in the test with TRKC; 0% in the test on TRPM6; 0% with TSSK1B. Further, the “%Inh” value with TSSK3 came to 0%; with TTK it was 17%; in the test on TXK, 0%; in test [1], 26%.
As for `c1ccc(-c2n[nH]cc2Nc2ccnc3ccccc23)nc1` [GW694077], the “%Inh” value in the test with TNNI3K is 0%; in the test on TRKA, 74%; with TRKB it was 26%; with TRKC it was 21%; in the test on TRPM6 it was 15%; with TSSK1B it was 12%. Besides, the “%Inh” value is recorded as 28% with TSSK3, 64% with TTK, 0% with TXK and 92% in [1].
In the case of `COc1cc(Nc2nccc(N3CCC(NC(=O)Nc4cccc(C(C)=O)c4)C3)n2)cc(OC)c1OC` (stereo not shown) [GSK1379753], the “%Inh” value in the test on TNNI3K was found to be 9%; with TRKA it was 62%; in the test on TRKB it was 63%; in the test on TRKC, 92.3%; in the test with TRPM6, 41%; with TSSK1B, 6%. Besides, the “%Inh” value with TSSK3 is 9%; with TTK, 21%; in the test with TXK, 0%; in test [1], 45%.
Turning to `NCCCC(NC(=O)c1cc(Br)c(-c2ccnc3[nH]ccc23)s1)c1ccccc1.O=C(O)C(F)(F)F.O=C(O)C(F)(F)F` (stereo not shown) [GSK1287544], the “%Inh” value with TNNI3K is given as 0%; with TRKA it was 53%; in the test with TRKB it was 11%; in the test with TRKC, 17%; with TRPM6, 16%; in the test on TSSK1B, 17%. Further, the “%Inh” value in the test with TSSK3 is given as 1%; in the test with TTK it was 21%; in the test with TXK, 18%; in test [1], 75%.
In the case of `Cn1cc(-c2ccc3c(c2)CCN3C(=O)Cc2cccc(Cl)c2)c2c(N)ncnc21` [GSK2606590], the “%Inh” value was determined as 0% in the test with TNNI3K; 73% in the test on TRKA; 54% in the test on TRKB; 57% in the test with TRKC; 0% in the test with TRPM6; 20% with TSSK1B. Moreover, the “%Inh” value in the test with TSSK3 was found to be 17%; with TTK, 30%; with TXK, 0%; in [1], 10%.
For `Cl.Cl.NCC(C(=O)Nc1cc(Br)c(-c2ccnc3[nH]ccc23)s1)c1ccccc1` (stereo not shown) [GSK1269851], the “%Inh” value with TNNI3K worked out at 12%; in the test on TRKA, 19%; in the test on TRKB, 28%; in the test with TRKC it was 31%; in the test on TRPM6, 7%; with TSSK1B, 21%. Further, the “%Inh” value in the test on TSSK3 stood at 4%; with TTK it was 0%; with TXK, 0%; in test [1] it was 22%.
